Bioassay records (PubChem BioAssay)
U2OS ROS induce: raises reactive oxygen species in U2OS cancer cells. ROS induction (% of piperlongumine), % at 10 µM. AID 624156. U2OS ROS induction, H2DCF-DA fluorescence. 46,000 tested, 2% active; in the data active = ROS induction above about 79%, passing the limit was not always enough
Of the large screens only hits and unclear results are named; the others gave an inactive call. Many of the other results were omitted from the sample, so hits are more common in it than they were.

COc1cc(-c2oc3cc(O)c(OC)c(O)c3c(=O)c2OC)ccc1O	none
COc1ccc(C(=S)N2CCC(C)CC2)cc1	none
C=CCN1Cc2ccccc2[C@H]2OC(c3ccc(OCCCO)cc3)=N[C@@]2(CCS(=O)(=O)c2ccccc2)C1=O	U2OS ROS induce 113
Clc1ccc(-c2csc3ncnc(NCCN4CCOCC4)c23)cc1	U2OS ROS induce 139
CCOc1ccc(-n2c(C)nc3cc(C(=O)NCc4ccccc4Cl)ccc32)cc1	none
C[C@@H]1CN([C@@H](C)CO)C(=O)c2cc(NC(=O)C3CC3)ccc2O[C@@H]1CN(C)C(=O)Nc1ccc(C(F)(F)F)cc1	U2OS ROS induce 80.4
CC12CC(NC(=S)N1c1ccccc1)c1ccccc1O2 (configuration not stated)	none
C[C@H]1CN([C@@H](C)CO)C(=O)c2cccc(NC(=O)NC3CCCCC3)c2O[C@H]1CN(C)Cc1ccc(-c2ccccc2)cc1	none
O=C(CCN1C(=O)c2ccccc2C1=O)Nc1ccc(S(=O)(=O)Nc2nccs2)cc1	none
Cc1noc(C)c1NC(=O)Nc1ccc2c(c1)C(=O)N([C@@H](C)CO)C[C@@H](C)[C@@H](CN(C)C(=O)Nc1c(C)noc1C)O2	none
COc1cc(OC)c2c(=O)cc(-c3ccccc3)oc2c1	none
C[C@@H]1CCCCO[C@H](CN(C)C(=O)CCCN(C)C)[C@@H](C)CN([C@H](C)CO)C(=O)c2cc(NS(=O)(=O)c3ccc(Cl)cc3)ccc2O1	U2OS ROS induce 99
COc1cc(C2C(C#N)=C(C)Nc3oc(C)nc32)ccc1OCCN1CCOCC1 (configuration not stated)	U2OS ROS induce 116
O=S(=O)(/N=C(\OC1CCCCC1)c1ccccc1)c1ccccc1	none
CCN(C(=O)Cn1c(=O)oc2cc(S(=O)(=O)N3CCCC3)ccc21)c1ccccc1	none
CC1CC(C)CN(S(=O)(=O)c2ccc(Cl)cc2)C1 (configuration not stated)	none
COc1ccc(NC(=O)Nc2cccc3c2O[C@H](CN(C)Cc2ccc(Oc4ccccc4)cc2)[C@H](C)CN([C@@H](C)CO)C3=O)cc1	U2OS ROS induce 89
Cc1ccc(S(=O)(=O)Nc2cccc3c2O[C@@H](CN(C)Cc2ccc(Oc4ccccc4)cc2)[C@@H](C)CN([C@H](C)CO)C3=O)cc1	none
Cc1ccc(S(=O)(=O)N(C)C[C@H]2Oc3ccc(NC(=O)Nc4ccc(C(F)(F)F)cc4)cc3CC(=O)N([C@@H](C)CO)C[C@H]2C)cc1	none
O=C(Nc1cccc(F)c1)c1cc(S(=O)(=O)N2CCCCC2)ccc1F	none
ONC=Nc1ccc2nnc(-c3ccccc3)n2n1	none
C[C@H]1CN([C@@H](C)CO)C(=O)Cc2cc(NC(=O)c3ccncc3)ccc2O[C@@H]1CN(C)S(=O)(=O)c1ccc(Cl)cc1	none
COC(=O)c1ccccc1NC(=O)CNC(=O)c1ccccc1	none
CCOC(=O)C(C)Oc1cc2oc(=O)c3c(c2cc1Cl)CCCC3 (configuration not stated)	none
c1ccc2c(c1)NC(c1ccc3c(c1)OCO3)S2 (configuration not stated)	none
COC(=O)c1ccccc1N=CCC(=O)c1ccc(Br)cc1	none
COCCOC(=O)N1C(=O)[C@@]2(c3cc(C#CC4(O)CCCCCC4)ccc31)[C@H](c1ccccc1OCCO)N1[C@H](c3ccccc3)[C@H](c3ccccc3)OC(=O)[C@H]1[C@@H]2C(N)=O	none
CC(C)Cc1ccc(C(C)C(=O)NC(C)Cc2c[nH]c3ccccc23)cc1 (configuration not stated)	none
CS(=O)(=O)N1CCC(C(=O)NCCN2CCCCCC2)CC1	none
CC(Oc1ccc(Br)cc1)C(=O)NN (configuration not stated)	none
O=C(NCc1cccs1)c1ccc2c(c1)N(Cc1ccccc1)C(=O)c1ccccc1S2	none
C[C@@H]1CCCCO[C@H](CN(C)C(=O)CCCN(C)C)[C@@H](C)CN([C@H](C)CO)C(=O)c2cc(NC(=O)NC3CCCCC3)ccc2O1	none
CCc1nnc(NC(=O)c2ccc(N3C(=O)C4C5C=CC(C5)C4C3=O)cc2)s1 (configuration not stated)	none
CN1C(=O)C2C=CC=CC2N=C1SCC(N)=O (configuration not stated)	none
COc1ccc(-c2cc(C(=O)NCc3cccc(OC)c3)c3ccccc3n2)cc1	none
CCn1c(=N)c(S(=O)(=O)c2ccccc2)cc2c(=O)n3ccccc3nc21	U2OS ROS induce 93.5
C[C@@H]1CN([C@@H](C)CO)C(=O)c2cccc(NS(=O)(=O)c3cccs3)c2O[C@@H]1CN(C)Cc1ccc(-c2ccccc2)cc1	none
CCN(CC)S(=O)(=O)c1ccc(NC(=O)COc2ccc(Cl)cc2Cl)cc1	none
COc1ccc([Si](C)(C)[C@@H]2[C@@H](CCn3cc(CCO)nn3)O[C@]3(C(=O)N(Cc4cccc(N5CCOC5=O)c4)c4ccccc43)[C@H]2C)cc1	U2OS ROS induce 116.0
CCCC(O)C#Cc1cnc2c(c1)C(=O)N([C@H](C)CO)C[C@H](C)[C@H](CN(C)C(=O)Nc1cccc3ccccc13)O2 (some centres not stated)	none
COc1ccc(S(=O)(=O)N(C)C[C@@H]2Oc3ncc(C#Cc4cccc(F)c4)cc3C(=O)N([C@H](C)CO)C[C@@H]2C)cc1	none
C[C@H](CO)N1C[C@H](C)[C@@H](CN(C)Cc2ccc(-c3ccccc3)cc2)Oc2c(NS(=O)(=O)c3cccs3)cccc2C1=O	U2OS ROS induce 89
COCCOC(=O)N1C(=O)[C@@]2(c3cc(C#CC4=CCCCC4)ccc31)[C@H](C(=O)N1CCN(c3ncccn3)CC1)[C@H]1C(=O)O[C@H](c3ccccc3)[C@H](c3ccccc3)N1[C@@H]2c1ccccc1OCCO	U2OS ROS induce 127.6
C[C@@H]1CCCCO[C@@H](CN(C)C(=O)C2CCCCC2)[C@@H](C)CN([C@H](C)CO)C(=O)c2cc(NS(=O)(=O)c3ccc(Cl)cc3)ccc2O1	U2OS ROS induce 101
N#CCC(c1ccccc1)C(C#N)c1ccc(Br)cc1 (configuration not stated)	none
O=C(NC1CCCC1)c1cc(-c2ccc(F)cc2)no1	none
CN(C)c1ccc(/C=C2/C(=O)Nc3ccccc32)cc1	none
CCOC(=O)c1ccc2nc(C(F)(F)F)nc(N3CC(C)OC(C)C3)c2c1 (configuration not stated)	U2OS ROS induce 107.9
Cc1ccc(S(=O)(=O)Nc2ccc3oc(=O)sc3c2)cc1	none
O=C(c1ccccc1)N1Cc2ccccc2C[C@@]2(N=C(c3ccc(OCCCO)cc3)O[C@H]2c2ccccc2)C1=O	none
Cc1ccc(N2C(=O)N(CC(=O)Nc3ccccc3)c3ccccc3S2(=O)=O)cc1Cl	none
c1ccc2[nH]c(-c3nc4ccccc4s3)nc2c1	none
C[C@H]1CN([C@@H](C)CO)C(=O)c2cccc(NS(=O)(=O)c3ccc(F)cc3)c2O[C@@H]1CN(C)Cc1ccc(Oc2ccccc2)cc1	U2OS ROS induce 104
CCN1C(C(=O)c2ccccc2)C(=O)c2ccccc2S1(=O)=O (configuration not stated)	none
Cc1ncoc1C(=O)NCc1ccc(Cl)cc1	none
C[C@H](CO)N1C[C@H](C)[C@H](CN(C)C(=O)Nc2ccc(C(F)(F)F)cc2)Oc2ccc(NC(=O)Nc3ccc4c(c3)OCO4)cc2C1=O	U2OS ROS induce 102.9
